# In all, about 360,000 compounds went through this assay and about 10,000 (2.8%) were called active. Roughly 4% stayed inconclusive and do not appear here. Many of the other results were omitted from the sample, so actives are more common in it than they were. Values without a mark were called inactive. The call rests on the fitted dose curve; in most records, active means well fitted inhibition curve with a large enough effect; inconclusive means small, poorly fitted or top-dose-only effect; inactive means flat fitted curve, though single readings scatter.
# Target: Serine/threonine-protein kinase PLK1 (Homo sapiens) (UniProt P53350)
# Sequence (P53350 whole entry, looked up, the tested form may be a part): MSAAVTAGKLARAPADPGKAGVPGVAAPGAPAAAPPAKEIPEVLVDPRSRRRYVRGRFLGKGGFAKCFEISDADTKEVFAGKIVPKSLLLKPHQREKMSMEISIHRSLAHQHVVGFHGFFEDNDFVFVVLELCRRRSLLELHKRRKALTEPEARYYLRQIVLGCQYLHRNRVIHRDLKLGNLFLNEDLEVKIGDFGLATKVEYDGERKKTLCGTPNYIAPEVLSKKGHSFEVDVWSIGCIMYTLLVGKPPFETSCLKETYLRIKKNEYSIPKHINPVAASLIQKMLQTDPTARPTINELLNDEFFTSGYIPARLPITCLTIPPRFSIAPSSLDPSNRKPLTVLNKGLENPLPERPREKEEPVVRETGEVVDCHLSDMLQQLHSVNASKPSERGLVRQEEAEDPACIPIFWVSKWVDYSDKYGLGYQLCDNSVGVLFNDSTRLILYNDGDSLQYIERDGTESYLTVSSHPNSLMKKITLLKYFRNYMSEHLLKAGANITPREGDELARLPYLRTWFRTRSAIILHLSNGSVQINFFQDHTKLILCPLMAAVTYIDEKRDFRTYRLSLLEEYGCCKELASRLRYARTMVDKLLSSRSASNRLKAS
# Experiment: qHTS for Inhibitors of PLK1-PDB (polo-like kinase 1 - polo-box domain): Primary Screen; further: nearly all actives have a fitted effect of over 65% in size; on max response, negative = inhibition: series mostly up to about 57 µM
# Settings: Plk1 PBD binding of FITC phosphopeptide, fluorescence polarization
# On the % scale 0 is the no-effect control and ±100 the full control effect; potency means the concentration at half of the fitted maximal effect.
SMILES,"max response, negative = inhibition [%]",Potency
CC1CCN(C(=S)NC(=O)c2ccccc2Br)CC1,-2.34,
CCN1C(=O)[C@@H]2[C@@H]3CN(S(=O)(=O)c4ccccc4C)[C@@H](c4ccc(Cl)cc4)[C@@H]3C(=O)C[C@@H]2C1=O,-4.29,
CC1(C)OC(=O)C2=C(C[C@@H](C3CC3)O[C@H]2CCc2cccc(Cl)c2)O1,4.74,
COc1ccc(C(C)(C)C)cc1NC(=O)CN(C)C1=NS(=O)(=O)c2ccccc21,-6.05,
C=CCOc1ccc(/C=C2\SC(=S)N(CCC(=O)O)C2=O)cc1,,26.7 µM (active)
COc1cc(C(=O)N2CCN(C3CCC(C)CC3)CC2)cc(OC)c1OC (configuration not stated),-10,
CCn1c(COc2c(C)cccc2C)nnc1SCc1nc2ccccc2c(=O)[nH]1,-11.4,
O=C(C1CCCO1)N1CCN(C(=O)C23CC4CC(CC(C4)C2)C3)CC1 (configuration not stated),-0.452,
COc1cc(C(O)c2nc(-c3cccc(C(=O)O)c3)cs2)ccc1F (configuration not stated),2.95,
CC1CCN(C(=O)c2ccc(S(=O)(=O)Cc3cc(F)ccc3F)c([N+](=O)[O-])c2)CC1,,15 µM (active)
S=c1[nH]nc(-c2cccs2)n1/N=C/c1cccs1,,37.7 µM (active)
Cc1ccc(S(=O)(=O)N[C@H](CO)C(C)C)cc1,-4.56,
O=C(O)c1ccccc1CSc1nc2ccccc2s1,,8.44 µM (active)
O=C(c1ccc(N2CCCC2=O)cc1)N1CCN(c2ccc(C(F)(F)F)cc2[N+](=O)[O-])CC1,-12.4,
COc1cccc(/C=C(/CC(=O)Nc2ccc(N3CCOCC3)cc2)c2nc3ccccc3s2)c1,8.02,
CN(Cc1nc2ccccc2s1)C(=O)c1ccc(F)cc1,-6.86,
CCc1ccc(-n2c(=S)sc3c(=O)n(-c4ccccc4OC)c(=S)[nH]c32)cc1,,11.9 µM (active)
Cc1nc(C(F)(F)F)ccc1C(=O)N1CCC1(C)C(=O)NS(=O)(=O)c1ccccc1 (configuration not stated),-4.71,
N#Cc1c(N)sc2c1CCN(C(=O)OCc1ccccc1)C2,,23.8 µM (active)

SMILES,"max response, negative = inhibition [%]",Potency
CC(C)Oc1cc(F)ccc1-c1cc(C(=O)Nc2ccc(F)cc2)[nH]n1,-4.13,
O=C(COC(=O)c1cccc(Cl)c1Cl)NC1CCCCCC1,-7.54,
CC1CC(NC(=S)N(C)C)CC(C)(C)C1 (configuration not stated),-1.25,
c1ccc(-c2cc(N3CCCCC3)c3ccccc3n2)cc1,-13.3,
Cc1cccc(CN2CCN(C3CN(Cc4cn(Cc5ccccc5F)nn4)S(=O)(=O)C3)CC2)c1 (configuration not stated),3.36,
COC(=O)C1=C(N)Oc2cc(C)oc(=O)c2C1c1cccnc1 (configuration not stated),-10.6,
CC(C)/C=N/NC(=O)c1cc(Br)ccc1O,-13.1,
CCCCC(=O)NC(c1ccc(OC)c(OC)c1)c1ccc2cccnc2c1O (configuration not stated),-4.18,
CCCCc1nc2ccc(F)cc2cc1C,-7.86,
FC(F)(F)c1cccc(-c2nc3ccccc3n2C(c2ccccc2)c2nc3ccccc3[nH]2)c1 (configuration not stated),-0.5,
Cc1cc(C)nc(S/C=C/C(=O)c2ccccc2)n1,,2.99 µM (active)
COc1ccc([C@H]2CC(=O)C=C(c3ccc(C)cc3)C2)cc1,-18.7,
CCOc1cc(C(=S)N2CCOCC2)ccc1OS(=O)(=O)c1ccc(Br)cc1,-16.5,
COc1cccc(CNC(=O)c2cccnc2Sc2ccc(Cl)cc2)c1,-0.639,
COc1ccc([C@H]2CC(=O)C=C(c3ccc(CO)cc3)C2)cc1,,23.8 µM (active)
COc1ccccc1Cc1c(-c2ccc(Cl)cc2)nc2ccc(Cl)cn12,-19.7,
CCN(CC)C(=O)C1=C(C)N(Cc2ccc(F)cc2)C(=O)C(CC(=O)NC2CCCC2)C1 (configuration not stated),3.61,
Cc1cc(Br)cn2c(Cc3ccccc3C(F)(F)F)c(-c3ccc(Cl)cc3)nc12,2.92,
Cc1cccc(C)c1NC(=O)COC(=O)c1c(C)nn(-c2ccccc2)c1C,2.85,

SMILES,"max response, negative = inhibition [%]",Potency
CN1CCN(C(=O)c2ccc(-c3cc4nc(NCc5cccnc5)n(C)c(=O)c4s3)cc2)CC1,-24.5,
O=C(O)C(=Cc1ccc([N+](=O)[O-])cc1)CCc1ccccc1,-6.74,
C[C@@H]1CN([C@H](C)CO)S(=O)(=O)c2ccc(C#C[C@@H](C)O)cc2O[C@@H]1CN(C)Cc1ccc(-c2ccccc2)cc1,-3.99,
Cn1c2c(c(=O)n(C)c1=O)C(c1cccc(F)c1)C(C#N)=C(N)O2 (configuration not stated),-22.7,
COCCn1c(SCC(=O)Nc2nc(C)cs2)nnc1C(C)C,-12.4,
CC1(C(=O)Nc2cccc3c2CCCC3)CCN1C(=O)C1(c2ccccc2)CC1 (configuration not stated),2.66,
CCC(=O)Nc1sc(C(=O)Nc2ccccc2)c(C)c1C(=O)OC,-13,
CC(Sc1ccc(S(=O)(=O)N2CCN(C)CC2)cn1)C(=O)NC1CCCC(C)C1C (configuration not stated),-3.15,
CN1OC[C@@H]2CN(C(=O)C(C)(C)C)[C@H](c3ccc(-n4ccnc4)cc3)C[C@@H]21,-0.5,
COc1ccc(CCNC(=O)Nc2ccc3c(c2)c(=O)n(C)n3C)cc1OC,-18.9,
O=S(=O)(NCc1ccccc1)c1ccc(S(=O)(=O)N2CCCC2)cc1,,26.7 µM (active)
CCOc1cc(/C=N/NC(=O)c2c(C)nc3ccc(Cl)cn23)ccc1O,-0.787,
COc1ccc(NC(=O)C(NC(C)=O)C(=O)NCc2ccccc2Cl)cc1 (configuration not stated),,15 µM (active)
CN1CCN(C(=O)Cn2c(C(F)(F)F)nc3ccccc32)CC1,-6.38,
c1ccc(COc2nsnc2N2CCOCC2)cc1,,26.7 µM (active)
COc1ccc(NS(=O)(=O)c2ccc(NC(=S)NC(=O)CC(C)C)cc2)cc1,-14.2,
COC(=O)[C@@]12C[C@@H](CC(=O)NCCCCc3ccccc3)C(=O)N(CCc3ccc(OC)c(OC)c3)C1=CCC(C)(C)C2,-6.86,
O=C1Oc2ccccc2C(=O)/C1=C/c1ccccc1O,,2.67 µM (active)
COCCNC(=S)c1ccc(OC)cc1,,26.7 µM (active)

# Source: PubChem BioAssay AID720504 (National Center for Advancing Translational Sciences (NCATS), 2013)
